Here are results for 95 molecules from PubChem BioAssay AID463173 (ICCB-Longwood Screening Facility, Harvard Medical School, 2010).

Among all 52,000 compounds or so, about 1,700 (3.3%) were called active. The sample holds actives, similar compounds and a random draw of the others, so the mix is not that of the screen. A number with no mark means an inactive call. Cut-off read from the data, not from the text of the source: active = survival mostly below about 52% (no sharp cut-off); inactive = mostly above about 56%.

The experiment concerns Wild type. Put plainly: growth inhibition of S. aureus wild type versus tarO mutant, primary screen, teichoic acid synthesis inhibitors, RN4220, OD600 (AID 463173). The note with it: S. aureus RN4220 wild type/DeltatarO growth, OD600, 18 h, stronger effect = lower value, screened at 18.75 µg/mL (by protocol).
`COc1ccc(C2=NN(C(C)=O)C(c3cn(-c4ccccc4)nc3-c3cccs3)C2)cc1` (stereo not given): the survival was 127%.

Take `O=S(=O)(c1ccccc1)c1nc(-c2cccs2)oc1SCc1ccc(F)cc1`: the survival was 61%.

In the case of `COc1cc(C(=O)Nc2ccc3nc(SCc4ccccc4)sc3c2)cc(OC)c1OC`, the survival was 86%.

`COc1cc2nc(SCc3ccc(Cl)cc3)n3nc(CCn4nc(C)cc4C)nc3c2cc1OC`: the survival was 71%.

Consider `Cc1c(Cl)cccc1NC(=O)c1ccc2snnc2c1`, for which the survival was 106%.

`CCn1c(=O)n(-c2ccc3c(c2)OCO3)c2nc(-c3ccc(C(C)C)cc3)nc(C(N)=O)c21`: the survival is 130%.

As to `O=C(O)c1snc2c(=O)[nH]cnc12`, the survival is 105%.

For the molecule `Cc1nn2c3c(cnc2c1-c1ccc(Cl)cc1)C(=O)CC(c1ccc(C(C)C)cc1)C3` (stereo not given), the survival is 78%.

Take `Cc1ccc(-c2nc3ccccc3o2)cc1NC(=O)c1cccc2c(Cl)cccc12`: the survival is 62%.

Turning to `O=C(Cn1nnc2sc3c(c2c1=O)CCCC3)Nc1ccc(F)c(Cl)c1`, the survival is 33%.

Regarding `Cc1ccc2c(c1)C(c1ccccc1)N(C(=O)c1ccc(S(=O)(=O)N3CCCCC3)cc1)CC(=O)N2` (stereo not given), the survival is 86%.

Take `Cc1cc(C)cc(-n2cnc3cc(C(=O)NCCc4ccccc4)ccc32)c1`: the survival was 73%.

As to `COc1cccc(NC(=O)Cn2c(=O)n(CCc3cccc(C)c3)c(=O)c3ccccc32)c1`, the survival was 82%.

Turning to `CCc1ccccc1N(CC)C(=O)c1cc2c(s1)-c1ccccc1SC2`, the survival is -1% (active).

As to `COc1ccc2cc3cc(C(=O)NCc4ccccc4OC)oc3nc2c1`, the survival was 80%.

`COc1ccc(-c2noc(COc3cc(C)c(Br)c(C)c3)n2)cc1OC`: the survival is 80%.

As to `CCc1ccc(NS(=O)(=O)c2ccc(C(=O)N(C)C)s2)cc1`, the survival is 64%.

Consider `Cc1nc2nc(SCC(=O)NCCc3ccc(Cl)cc3)nn2c(C)c1Cc1ccccc1`, for which the survival was 56%.

Turning to `COCCCNC(=O)c1[nH]c2ccccc2c1Sc1ccc(C)cc1`, the survival was 81%.

`O=C(NCCc1ccc(Cl)cc1)c1ccc2c(c1)N(Cc1ccc(Cl)cc1)C(=O)CS2`: the survival is 98%.

On to `CN(C)CCn1c2c(c(SCC(=O)Nc3ccc(F)cc3F)nc1=O)CCC2`, for which the survival was 83%.

Take `CCCSc1ncc(Cl)c(C(=O)Nc2scc(-c3ccc(C)cc3)c2C(=O)OCC)n1`: the survival was 87%.

As to `COC(=O)c1cc(S(=O)(=O)N2CCN(c3ccc(F)cc3)CC2)cn1C`, the survival was -6% (active).

On to `CCN(C(=O)Cc1nc(-c2ccc(OC)cc2)no1)c1cccc(Cl)c1`, for which the survival was 84%.

Consider `CC(NC(=O)c1cccc(NC(=O)c2nsc3ccccc23)c1)c1ccccc1` (stereo not given), for which the survival was 111%.

On to `Cc1cccc(CN2C(=O)c3ccccc3Sc3ccc(C(=O)NCc4ccco4)cc32)c1`, for which the survival was 75%.

Consider `COc1cccc(Nc2sc(C(=O)c3ccc(F)cc3)c(N)c2C(=O)NCc2ccc(C)cc2)c1`, for which the survival was 63%.

As for `CCOCCc1nn2c(=O)cc(COC(=O)C(CC)c3ccccc3)nc2s1` (stereo not given), the survival is 14% (active).

In the case of `CCc1ccc(-c2nc(CN3CCCC(C(=O)NCc4ccc(C)cc4)C3)c(C)o2)cc1` (stereo not given), the survival was 88%.

On to `COc1ccccc1CN1C(=O)C(=O)c2cccc(C)c21`, for which the survival is 107%.

`CC1(c2ccc(Cl)cc2)CC(C)(C)N(C(=O)c2ccccc2)c2ccccc21` (stereo not given): the survival was -11% (active).

For the molecule `COC(=O)c1ccc(Cl)cc1NC(=O)NC(C)c1c(-n2cccc2)sc(C)c1C` (stereo not given), the survival was 12% (active).

On to `COc1ccc(-c2nc(SCC(=O)Nc3ccc4c(c3)OCO4)c(-c3ccc(F)cc3)[nH]2)cc1OC`, for which the survival was 65%.

`COc1cccc(C(=O)c2sc(Nc3ccc(C)cc3C)c(S(=O)(=O)c3ccccc3)c2N)c1`: the survival is 94%.

`N#Cc1c(/N=C/N2CCCCC2)sc2c1CCCC2`: the survival was 89%.

As to `O=C(NCc1ccccc1F)C(=O)NCC(c1ccc2c(c1)OCO2)N1CCOCC1` (stereo not given), the survival was 71%.

Turning to `O=C(O)C1CCN(C(=O)c2ccc(-c3ccccc3)cc2)CC1`, the survival was 116%.

For the molecule `Cc1ccc(Cl)cc1NCc1nnc2n1CCCCC2`, the survival was 75%.

For the molecule `NC(=O)CSc1oc(-c2ccco2)nc1S(=O)(=O)c1ccc(Cl)cc1`, the survival was 68%.

`COC(=O)C(NC(=O)CCc1c(C)nc2cc(-c3cccc(F)c3)nn2c1C)C(C)C` (stereo not given): the survival was 80%.

For the molecule `Cc1oc2ncn(C)c(=O)c2c1C(=O)N1CCN(c2cccc(C(F)(F)F)c2)CC1`, the survival is 82%.

For the molecule `Cc1ccc(OCC(=O)Nc2ccc(S(=O)(=O)Nc3ncccn3)cc2)c(C(C)(C)C)c1`, the survival was 64%.

Take `Cc1ccc(C)c(N2CCN(C(c3ccccc3)c3nnc(-c4ccccc4)o3)CC2)c1` (stereo not given): the survival was 1% (active).

`COC(=O)c1cc2oc(C)cc2n1Cc1cc(C)ccc1C`: the survival is -2% (active).

`Cc1ccc2sc(N3CCN(C(=O)CCS(=O)(=O)c4ccc(F)cc4)CC3)nc2c1C`: the survival is 82%.

`CCN(CCCNC(=O)CN1N=C(c2ccc(OC)cc2)CCC1=O)c1cccc(C)c1`: the survival was 124%.

As to `COc1ccc(/C=C(/C#N)c2nc(-c3ccc(-c4ccccc4)cc3)cs2)cc1`, the survival was 66%.

Turning to `COc1ccccc1NC(=O)C(=O)NCC(c1ccc2c(c1)OCO2)N1CCN(C)CC1` (stereo not given), the survival was 81%.

In the case of `O=S(=O)(Nc1ccc(-c2ccc(N3CCCCC3)nn2)cc1)c1ccc(OC(F)(F)F)cc1`, the survival was 72%.

For the molecule `CCCc1ccc(OCC(=O)Nc2sc(C(=O)OCC)c(C)c2C(=O)OCC)cc1`, the survival was 92%.

As to `Oc1ccccc1-c1nc(-c2cccs2)c(-c2cccs2)[nH]1`, the survival is -11% (active).

Turning to `Cc1cc(C)nc(Nc2nc3ccccc3s2)n1`, the survival is 109%.

For `CCOc1ccc(OCC)c(NS(=O)(=O)c2c(C(=O)N3CCC(C)CC3)c(C)n(C)c2C)c1`, the survival was 0% (active).

`CCOc1ccc(C(=O)CSc2nc3cc(C(=O)NC4CCCC4)ccc3c(=O)n2CC2CCCO2)cc1` (stereo not given): the survival is 0% (active).

`O=C(CSc1nc2c([nH]c3ccccc32)c(=O)n1-c1cccc(Cl)c1)NCc1ccccc1`: the survival is 78%.

Take `O=S(=O)(c1ccc(Nc2ccc(-c3ccccc3)nn2)cc1)N1CCCC1`: the survival was 104%.

On to `CCCN(C(=O)CCc1nc(-c2ccccc2F)no1)c1ccc(CC)cc1`, for which the survival was -2% (active).

In the case of `CN(c1ccccc1)S(=O)(=O)c1ccc(NC(=O)c2nc(S(C)(=O)=O)ncc2Cl)cc1`, the survival is 2% (active).

As for `CCCCNC(=O)CN1C(=O)CSc2ccc(S(=O)(=O)N3CCC(C)CC3)cc21`, the survival was 92%.

Turning to `CCOc1ccc(NC(=O)N2CCC(CN3CCc4ccccc4C3)CC2)cc1`, the survival was -3% (active).

In the case of `Cc1ccc(S(=O)(=O)C(CNC(=O)c2ccc(C(F)(F)F)cc2)c2ccco2)cc1` (stereo not given), the survival is 134%.

Turning to `COc1ccc(NC(=O)CN2CCCN(Cc3ccc(Cl)cc3)S2(=O)=O)cc1Cl`, the survival is 67%.

As for `Cc1ccc(CCNC(=O)Cn2nc(-c3ccc(C)cc3)ccc2=O)cc1`, the survival is -3% (active).

Turning to `O=C1CS(=O)(=O)C2(C(=O)N(Cc3ccccc3)c3ccccc32)N1c1ccccc1` (stereo not given), the survival was 132%.

In the case of `Cc1c(Cl)cccc1NC(=O)CC(c1ccc(F)cc1)N1Cc2ccccc2C1=O` (stereo not given), the survival is 10% (active).

As to `CCOC(=O)c1cc(=O)n2[nH]c(-c3ccc(C)cc3)cc2n1`, the survival was 107%.

As to `COCCN1C(=O)c2[nH]nc(-c3cc(C)ccc3O)c2C1c1ccc(C(C)C)cc1` (stereo not given), the survival is 11% (active).

Regarding `CCC(O)c1cc2c(cc1NC(=O)c1cccc(Br)c1)OCCO2` (stereo not given), the survival was 71%.

In the case of `Cc1ccc(N2CCN(C(=O)c3c(C)oc4nc(C)nc(N5CCCC5)c34)CC2)c(C)c1`, the survival was 81%.

Regarding `CCc1cccc(NC(=O)CCNS(=O)(=O)c2ccc3c(c2)CCN3C(C)=O)c1`, the survival was 76%.

Consider `O=C(NC1CCCC1)C(c1ccc(O)cc1)N(C(=O)Cn1nnc(-c2cccs2)n1)C1CCCC1` (stereo not given), for which the survival was 100%.

On to `CCOCCc1nn2c(=O)cc(COC(=O)CNC(=O)c3cccc(C)c3)nc2s1`, for which the survival was 84%.

Regarding `Cc1cc(C)cc(NC(=O)C2CCN(S(=O)(=O)c3cccc(-c4noc(C)n4)c3)CC2)c1`, the survival was -6% (active).

Regarding `CCc1ccc(Sc2cc(C(=O)NCCCN3CCC(C)CC3)c3ccccc3n2)cc1`, the survival was 68%.

For the molecule `CCOc1cc(C2c3c(-c4ccccc4O)n[nH]c3C(=O)N2Cc2cccnc2)ccc1O` (stereo not given), the survival is 89%.

In the case of `CCOC(=O)c1ccc(-n2c(C)nc3c(cnn3-c3ccc(Cl)cc3)c2=O)cc1`, the survival was 71%.

As for `COc1cccc(NC(=O)CSc2nccn2C2CCCC2)c1`, the survival was 73%.

On to `CCOC(=O)c1ccc(CN(Cc2ccc(Cl)cc2Cl)S(=O)(=O)c2cccc(Cl)c2)cc1`, for which the survival was 73%.

`COc1ccc(-c2nc(CN3CCC(C(=O)NCCCOC(C)C)CC3)c(C)o2)cc1OC`: the survival was 80%.

Take `Cc1ccc(OCCCC(=O)Nc2sc3c(c2C(N)=O)CCC(C)C3)cc1` (stereo not given): the survival is 148%.

Turning to `COc1ccc(-c2cc(C(=O)Oc3ccccc3)c3cc(C)ccc3n2)cc1`, the survival was 11%.

In the case of `COc1cccc(NCc2nnc3n2CCCCC3)c1`, the survival was 83%.

As for `Cc1ccc(OCC(=O)OCc2cc(=O)n3nc(C4CCCCC4)sc3n2)cc1C`, the survival is 79%.

`CCOc1ccc(Nc2cc(C(=O)NCc3ccccc3Cl)c3ccccc3n2)cc1`: the survival was 92%.

On to `CCn1c(SCC(=O)N(C2CCCCC2)C2CCCCC2)nnc1C(C)C`, for which the survival was 100%.

In the case of `CCc1ccc(CNC(=O)c2c(C)oc3ncnc(N4CCOCC4)c23)cc1`, the survival was 133%.

For `O=C(Cc1cccs1)NC1CC(=O)N(c2ccc(F)cc2)C1` (stereo not given), the survival is 95%.

For the molecule `CCc1ccc(C(=O)CC2(O)C(=O)N(Cc3ccc(C)cc3)c3ccccc32)cc1` (stereo not given), the survival is 48%.

For the molecule `CC(=O)Nc1ccc(C(=O)Nc2ccc3c(c2)N(C2CCCC2)C(=O)c2ccccc2S3)cc1`, the survival is -6% (active).

`CC1CCc2c(sc3nnn(Cc4ccccc4Cl)c(=O)c23)C1` (stereo not given): the survival is 16%.

`Cc1ccc(S(=O)(=O)c2nc(-c3ccc(F)cc3)oc2N2CCN(c3ccccc3)CC2)cc1`: the survival is 115%.

As to `CCc1ccc(C(=O)NC2=NC(c3ccccc3F)CC(=O)N2)cc1` (stereo not given), the survival is 166%.

As to `CCN1CCN(c2cc(C)c3cc(NC(=O)/C=C/c4cccc(OC)c4OC)ccc3n2)CC1`, the survival was 83%.

For `Cc1ccc(-c2cnc(NCc3ccc(C(F)(F)F)cc3)n2C)cc1`, the survival was -13% (active).

On to `CCCc1nnc(NC(=O)Cc2coc3ccc(C(C)C)cc23)s1`, for which the survival was 99%.
